In PubChem BioAssay (NCATS) one finds Potency and outcome data, which are given here for one molecule.

The other results are listed elsewhere or left out. Records with an inconclusive call do not appear. Active and inactive are the calls of the source. The call rests on the fitted dose curve; in most records, active means well fitted curve in the direction sought with a large enough effect; inconclusive means small, poorly fitted or top-dose-only effect, or another doubt; inactive means no such curve, though single readings can be large; an effect the other way counts as inactive or inconclusive.

Assay [1] concerns the target Phosphoglycerate kinase, glycosomal (Trypanosoma brucei brucei) (UniProt P07378). The experiment in a line: qHTS for inhibitors of Phosphogylcerate Kinase: Hit Validation Screen (AID 686980). Further: potency means the concentration at half of the fitted maximal effect; nearly all actives have a fitted effect of over 65% in size. The conditions noted are these: TbPGK coupled GAPDH assay, Kinase-Glo luminescence. The method in brief:
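Luminescent ATP detection (Kinase-Glo Plus) follows a 60-minute room-temperature incubation, with wells lacking PGK as controls. Buffer: 100 mM TEA (pH 7.6), 5 mM MgCl2, 0.01% Tween-20. Coupling enzyme GAPDH (100 nM final) supplies unstable 1,3-BPG in-well.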

For assay [2], the target named is DNA polymerase iota (Homo sapiens) (UniProt Q9UNA4). The experiment in a line: qHTS for Inhibitors of Polymerase Iota: Confirmatory Assay for Cherry-picked Compounds (AID 720496). Further: potency means the concentration at half of the fitted maximal effect. The conditions noted are these: Pol iota primer extension, TAMRA/BHQ fluorescence. In short, it runs like this: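 Human Pol iota (10 nM) was preincubated 15 min at room temperature with compound, then started with 50 nM TAMRA/BHQ-2 quenched primer-template substrate. Fluorescence (ex 525/em 598 nm) was read at 0 and 10 min.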
Chain of DNA polymerase iota (Homo sapiens) (Q9UNA4 whole entry, looked up): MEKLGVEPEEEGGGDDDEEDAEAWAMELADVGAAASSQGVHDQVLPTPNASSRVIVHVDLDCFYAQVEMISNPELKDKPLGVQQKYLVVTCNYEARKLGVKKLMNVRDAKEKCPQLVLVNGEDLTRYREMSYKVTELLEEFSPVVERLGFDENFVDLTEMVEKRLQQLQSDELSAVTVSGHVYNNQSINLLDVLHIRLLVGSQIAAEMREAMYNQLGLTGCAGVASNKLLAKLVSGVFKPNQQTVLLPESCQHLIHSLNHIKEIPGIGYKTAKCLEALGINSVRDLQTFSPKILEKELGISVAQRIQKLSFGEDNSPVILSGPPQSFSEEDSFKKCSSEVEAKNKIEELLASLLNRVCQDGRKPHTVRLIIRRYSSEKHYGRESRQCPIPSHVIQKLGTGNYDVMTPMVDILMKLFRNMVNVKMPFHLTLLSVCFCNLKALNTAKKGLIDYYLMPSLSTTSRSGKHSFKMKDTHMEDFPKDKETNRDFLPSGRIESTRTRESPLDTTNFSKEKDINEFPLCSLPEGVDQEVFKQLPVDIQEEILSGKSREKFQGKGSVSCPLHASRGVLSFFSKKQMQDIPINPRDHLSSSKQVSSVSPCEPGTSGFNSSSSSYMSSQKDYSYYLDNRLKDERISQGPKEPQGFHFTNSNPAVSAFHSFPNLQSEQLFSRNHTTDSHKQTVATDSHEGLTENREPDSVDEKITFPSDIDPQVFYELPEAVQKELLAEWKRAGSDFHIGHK

Assay [3] has as its target Bifunctional 3'-5' exonuclease/ATP-dependent helicase WRN (Homo sapiens) (UniProt Q14191). The assay can be described thus: qHTS for Inhibitors of WRN Helicase: Confirmatory Assay for Cherry-picked Compounds. (AID 720497). Further: potency means the concentration at half of the fitted maximal effect; nearly all actives have a fitted effect of over 65% in size. To be noted: WRN helicase DNA unwinding, fluorescence kinetic. The method in brief: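 WRN (20 nM) was preincubated 15 min at RT with compound, then started with 100 nM forked duplex oligonucleotide and 2 mM ATP. Unwinding was read kinetically by red fluorescence (ex 525/em 598 nm), normalized to enzyme-free and uninhibited controls.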

Assay [4] in a line: qHTS for Inhibitors of WRN Helicase: Thiazole Orange DNA Binding Counterscreen (AID 720499).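 Further: drop in dye fluorescence marks compound binding to DNA; nearly all actives have a fitted effect of over 60% in size.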 The conditions noted are these: thiazole orange DNA binding displacement, fluorescence; series mostly up to 57.1 µM. The method in brief: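 Thiazole orange displacement counterscreen: compounds added to 50 nM unlabeled DNA with 100 nM ThO. Fluorescence (ex 480, em 530 nm) read after 15 min at room temperature; activity flags nonspecific DNA binding.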

For assay [5], the target named is DNA polymerase kappa (Homo sapiens) (UniProt Q9UBT6). The experiment in a line: qHTS for Inhibitors of Polymerase Kappa: Confirmatory Assay for Cherry-picked Compounds (AID 720501). Further: potency means the concentration at half of the fitted maximal effect. To be noted: purified Pol-kappa, fluorescent strand-displacement substrate. The method in brief:
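Human Pol-kappa, dispensed at 10 nM, was preincubated with compounds for 15 min at room temperature. Reactions were started with primer/template substrate (50 nM final) carrying a TAMRA reporter strand and BHQ-2-quenched template, and fluorescence (ex 525/em 598 nm) was read at 0 and 10 min.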

The target in assay [6] is RecQ-like DNA helicase BLM (Homo sapiens) (UniProt P54132). The experiment in a line: qHTS for Inhibitors of WRN Helicase: BLM Helicase Counterscreen for WRN Inhibitors (AID 720503). Further: potency means the concentration at half of the fitted maximal effect; nearly all actives have a fitted effect of over 60% in size. The conditions noted are these: Recombinant BLM helicase DNA unwinding, red fluorescence. The method in brief:
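BLM at 1 nM was preincubated with compound for 15 min at room temperature in 25 mM Tris-HCl pH 8.0, 50 mM NaCl, 2 mM MgCl2, 1 mM DTT and 0.01% Tween-20. Unwinding was started with 100 nM DNA and 2 mM ATP (final). Fluorescence (ex 525/em 598 nm) was read twice, 15 min apart, and normalized to enzyme-free and DMSO controls.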

Chain of RecQ-like DNA helicase BLM (Homo sapiens) (P54132 whole entry, looked up): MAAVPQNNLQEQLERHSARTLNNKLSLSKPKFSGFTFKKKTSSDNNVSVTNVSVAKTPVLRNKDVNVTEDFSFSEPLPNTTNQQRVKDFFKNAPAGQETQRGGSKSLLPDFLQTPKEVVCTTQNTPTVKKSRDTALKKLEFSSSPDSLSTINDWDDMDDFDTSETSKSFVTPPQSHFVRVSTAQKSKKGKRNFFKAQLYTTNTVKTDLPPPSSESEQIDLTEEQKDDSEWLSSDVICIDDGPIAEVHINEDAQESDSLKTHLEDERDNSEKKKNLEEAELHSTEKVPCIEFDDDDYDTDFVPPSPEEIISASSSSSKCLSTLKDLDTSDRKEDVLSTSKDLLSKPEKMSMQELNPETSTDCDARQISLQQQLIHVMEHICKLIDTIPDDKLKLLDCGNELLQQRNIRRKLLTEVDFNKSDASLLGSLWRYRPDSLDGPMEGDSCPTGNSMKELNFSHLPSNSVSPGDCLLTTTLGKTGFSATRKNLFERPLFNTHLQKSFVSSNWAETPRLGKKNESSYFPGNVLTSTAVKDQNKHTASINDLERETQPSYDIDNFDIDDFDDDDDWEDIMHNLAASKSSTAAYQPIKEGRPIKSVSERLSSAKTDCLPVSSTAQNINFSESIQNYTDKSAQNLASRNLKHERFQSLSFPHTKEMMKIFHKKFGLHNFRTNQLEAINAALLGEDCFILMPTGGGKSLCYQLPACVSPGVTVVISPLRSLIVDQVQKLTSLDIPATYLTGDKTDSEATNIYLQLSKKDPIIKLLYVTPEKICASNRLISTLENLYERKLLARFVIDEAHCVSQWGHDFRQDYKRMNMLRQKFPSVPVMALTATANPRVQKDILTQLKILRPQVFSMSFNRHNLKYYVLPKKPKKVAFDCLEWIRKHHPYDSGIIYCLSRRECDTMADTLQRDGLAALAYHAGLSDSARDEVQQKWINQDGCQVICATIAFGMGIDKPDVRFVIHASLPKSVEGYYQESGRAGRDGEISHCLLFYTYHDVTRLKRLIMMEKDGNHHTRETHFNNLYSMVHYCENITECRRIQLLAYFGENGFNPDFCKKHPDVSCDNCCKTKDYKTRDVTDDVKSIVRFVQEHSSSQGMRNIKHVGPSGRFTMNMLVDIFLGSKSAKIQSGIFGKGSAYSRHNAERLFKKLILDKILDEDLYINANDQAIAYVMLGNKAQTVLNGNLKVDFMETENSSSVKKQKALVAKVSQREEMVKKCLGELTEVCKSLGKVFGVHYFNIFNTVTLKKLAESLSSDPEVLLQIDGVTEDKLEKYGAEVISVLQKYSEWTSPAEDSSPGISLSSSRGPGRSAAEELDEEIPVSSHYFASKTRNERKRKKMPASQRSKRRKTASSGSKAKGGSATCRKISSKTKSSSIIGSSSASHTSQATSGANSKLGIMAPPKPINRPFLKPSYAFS
Chain of DNA polymerase kappa (Homo sapiens) (Q9UBT6 whole entry, looked up): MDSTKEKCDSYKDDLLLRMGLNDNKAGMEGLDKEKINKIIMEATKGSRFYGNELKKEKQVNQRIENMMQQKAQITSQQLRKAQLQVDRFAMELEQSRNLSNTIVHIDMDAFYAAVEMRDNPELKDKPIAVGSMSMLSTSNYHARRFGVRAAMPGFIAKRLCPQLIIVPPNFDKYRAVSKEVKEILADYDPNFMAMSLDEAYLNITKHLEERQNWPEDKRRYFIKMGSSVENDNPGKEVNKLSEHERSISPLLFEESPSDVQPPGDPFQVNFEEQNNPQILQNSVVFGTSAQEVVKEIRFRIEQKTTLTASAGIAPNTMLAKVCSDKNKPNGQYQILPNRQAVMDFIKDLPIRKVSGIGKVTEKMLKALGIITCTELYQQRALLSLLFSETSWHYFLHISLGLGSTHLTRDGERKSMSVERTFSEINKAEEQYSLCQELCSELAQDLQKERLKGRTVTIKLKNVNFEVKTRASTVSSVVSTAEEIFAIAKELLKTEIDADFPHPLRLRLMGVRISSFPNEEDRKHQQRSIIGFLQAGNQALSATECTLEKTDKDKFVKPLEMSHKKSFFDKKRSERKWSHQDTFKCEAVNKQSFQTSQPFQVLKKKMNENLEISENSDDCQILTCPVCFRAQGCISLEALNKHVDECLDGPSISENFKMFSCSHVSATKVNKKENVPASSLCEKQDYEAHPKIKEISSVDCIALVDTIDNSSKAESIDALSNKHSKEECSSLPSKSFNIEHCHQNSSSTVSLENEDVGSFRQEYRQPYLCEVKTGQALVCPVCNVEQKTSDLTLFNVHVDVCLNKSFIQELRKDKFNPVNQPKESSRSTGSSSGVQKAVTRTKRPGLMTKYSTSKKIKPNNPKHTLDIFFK
Chain of Phosphoglycerate kinase, glycosomal (Trypanosoma brucei brucei) (P07378 whole entry, looked up): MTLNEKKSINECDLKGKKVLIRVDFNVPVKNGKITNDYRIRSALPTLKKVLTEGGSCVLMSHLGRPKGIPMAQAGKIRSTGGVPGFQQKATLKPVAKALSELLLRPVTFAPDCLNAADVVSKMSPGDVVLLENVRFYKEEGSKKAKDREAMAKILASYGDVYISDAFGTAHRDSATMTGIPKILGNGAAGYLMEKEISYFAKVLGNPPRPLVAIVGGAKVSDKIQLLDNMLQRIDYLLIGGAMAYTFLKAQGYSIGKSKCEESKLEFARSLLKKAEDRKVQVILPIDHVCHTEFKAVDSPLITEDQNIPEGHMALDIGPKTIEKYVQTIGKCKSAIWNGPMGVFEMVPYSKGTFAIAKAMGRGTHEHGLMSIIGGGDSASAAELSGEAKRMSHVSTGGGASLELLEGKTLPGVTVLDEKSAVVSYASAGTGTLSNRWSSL
Chain of Bifunctional 3'-5' exonuclease/ATP-dependent helicase WRN (Homo sapiens) (Q14191 whole entry, looked up): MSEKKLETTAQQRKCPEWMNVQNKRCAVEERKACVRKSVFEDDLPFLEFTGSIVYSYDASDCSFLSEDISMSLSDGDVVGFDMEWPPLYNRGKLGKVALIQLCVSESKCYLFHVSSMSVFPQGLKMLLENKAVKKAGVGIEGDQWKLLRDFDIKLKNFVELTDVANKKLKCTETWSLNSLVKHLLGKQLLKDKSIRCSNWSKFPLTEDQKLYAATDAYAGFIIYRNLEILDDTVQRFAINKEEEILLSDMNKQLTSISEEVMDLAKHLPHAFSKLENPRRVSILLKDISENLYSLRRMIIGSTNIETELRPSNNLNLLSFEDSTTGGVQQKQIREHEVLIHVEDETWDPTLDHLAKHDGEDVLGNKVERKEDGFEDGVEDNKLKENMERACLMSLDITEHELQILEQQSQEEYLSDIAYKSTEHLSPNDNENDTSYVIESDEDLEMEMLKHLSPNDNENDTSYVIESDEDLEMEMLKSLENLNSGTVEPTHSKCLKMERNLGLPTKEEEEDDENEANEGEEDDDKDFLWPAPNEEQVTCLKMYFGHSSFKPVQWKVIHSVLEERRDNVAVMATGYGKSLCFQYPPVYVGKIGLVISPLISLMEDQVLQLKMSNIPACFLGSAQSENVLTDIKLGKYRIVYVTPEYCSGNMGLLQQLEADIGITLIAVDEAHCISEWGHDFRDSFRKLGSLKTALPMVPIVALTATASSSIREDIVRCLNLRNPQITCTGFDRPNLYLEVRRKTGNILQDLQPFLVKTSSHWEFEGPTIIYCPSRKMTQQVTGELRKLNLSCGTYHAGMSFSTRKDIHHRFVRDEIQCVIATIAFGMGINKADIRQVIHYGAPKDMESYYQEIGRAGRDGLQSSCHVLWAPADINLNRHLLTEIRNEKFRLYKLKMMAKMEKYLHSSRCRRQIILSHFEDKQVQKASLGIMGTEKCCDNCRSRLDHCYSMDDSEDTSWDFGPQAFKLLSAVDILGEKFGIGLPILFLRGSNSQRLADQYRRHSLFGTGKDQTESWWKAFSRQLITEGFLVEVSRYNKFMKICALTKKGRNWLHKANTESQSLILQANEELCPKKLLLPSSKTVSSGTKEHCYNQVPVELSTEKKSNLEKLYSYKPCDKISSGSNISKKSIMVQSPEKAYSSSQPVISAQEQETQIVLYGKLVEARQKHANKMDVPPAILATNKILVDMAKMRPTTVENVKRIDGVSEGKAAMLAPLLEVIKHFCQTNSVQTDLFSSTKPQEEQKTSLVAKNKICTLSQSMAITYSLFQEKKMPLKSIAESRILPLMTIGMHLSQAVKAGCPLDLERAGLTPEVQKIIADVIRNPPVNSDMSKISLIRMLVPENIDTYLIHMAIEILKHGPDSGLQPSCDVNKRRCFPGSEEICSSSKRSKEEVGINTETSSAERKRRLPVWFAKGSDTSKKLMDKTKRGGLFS

Regarding `COc1ccc(-c2nc3c(c(SCC(=O)Nc4ccc(C(=O)O)cc4)n2)Cc2ccccc2O3)cc1`, the Potency in assay [1] is 3.26 µM (active); in assay [2] it was 4.23 µM (active); in assay [3], 7.64 µM (active); in assay [5] it was 2.67 µM (active); in assay [6], 3.04 µM (active). Moreover, the molecule was classed as inactive in assay [4].
